# This is one part of a sample in which hits are shown more often than they occur.
# U2OS ROS induce = ROS inducers in U2OS cancer cells, primary screen, cell-based, H2DCF-DA fluorescence; U2OS ROS induction; ROS induction (% of piperlongumine), % at 10 µM; 46,000 compounds, 2% hits; AID 624156, 2012; in the data active = ROS induction above about 79%, passing the limit was not always enough; inconclusive = no clear call, values can overlap the other calls
# NOMO-1 viab = NOMO-1 AML cell viability reduction, primary screen, STK33 inhibitor project, CellTiter-Glo luminescence. NOMO-1 AML viability, 72 h. inhibition, % (test concentration not listed). 37,000 compounds, 7.5% hits. AID 2330, 2010; in the data active = inhibition above about 80%; inconclusive = no clear call, values can overlap the other calls
# Hits are given with their value; - = inactive; ? = inconclusive; . = no result shown.
SMILES,U2OS ROS induce,NOMO-1 viab
COc1ccc(OC)c(-n2c(CN3CCC(C(N)=O)CC3)nc3ccccc3c2=O)c1,-,-
COc1ccc(C2=NN(CCC(=O)NC3CC3)C(=O)CC2)cc1,-,.
C[C@@H]1CN([C@H](C)CO)C(=O)c2cc(NC(=O)Nc3cccc4ccccc34)ccc2O[C@@H]1CN(C)Cc1ccc(Cl)c(Cl)c1,-,101
C[C@@H]1CN([C@@H](C)CO)C(=O)c2cccc(NC(=O)Nc3ccc(F)cc3)c2O[C@@H]1CN(C)Cc1ccc(Cl)c(Cl)c1,-,93.4
C[C@@H]1CN([C@H](C)CO)C(=O)c2cc(NC(=O)C3CC3)ccc2O[C@@H]1CN(C)S(C)(=O)=O,-,-
Cn1c(/C(C#N)=C(/O)c2ccc(F)cc2)nc2ccccc21,-,-
Cc1ccc(NC(=O)CC2Sc3ccc(C(F)(F)F)cc3NC2=O)c([N+](=O)[O-])c1 (stereo not drawn),-,-
C[C@H]1CN([C@@H](C)CO)C(=O)Cc2cc(N(C)C)ccc2O[C@H]1CN(C)Cc1ccc(Cl)c(Cl)c1,-,-
C[C@@H]1CCCCO[C@H](CN(C)C(=O)CCC(F)(F)F)[C@@H](C)CN([C@H](C)CO)C(=O)c2cc(NC(=O)Nc3ccccc3)ccc2O1,-,-
C/C=C(/C)C(=O)O[C@H]1C[C@@](C)(O)C(=O)[C@@H](OC(=O)/C(C)=C\C)[C@@]2(C)CC[C@@](O)(C(C)C)[C@H]12,-,-
C[C@H]1CN([C@@H](C)CO)C(=O)c2cccc(NC(=O)NC3CCCCC3)c2O[C@@H]1CN(C)CC1CC1,-,-
O=C(CN1CCCCC1)Nc1nonc1NC(=O)CN1CCCCC1,.,-
C[C@@H]1CN([C@H](C)CO)C(=O)c2cccc(NC(=O)c3nc4ccccc4s3)c2O[C@@H]1CN(C)Cc1ccc(Cl)c(Cl)c1,-,-
CN1CCc2c(-c3cccs3)nc(OCc3ccccc3Br)c(C#N)c2C1,168.2,97.4
C[C@@H]1CN([C@H](C)CO)C(=O)c2cccc(NS(=O)(=O)c3cccs3)c2O[C@H]1CN(C)CC1CC1,-,-
C[C@H](CO)N1C[C@H](C)[C@H](CN(C)Cc2ccc(Cl)c(Cl)c2)Oc2ccc(NC(=O)CCN3CCOCC3)cc2C1=O,-,-
O=C(CC1(O)C(=O)N(Cc2ccccc2)c2ccccc21)c1cc2ccccc2oc1=O (stereo not drawn),-,105
C[C@@H]1CCCCO[C@H](CN(C)Cc2ccc(C(F)(F)F)cc2)[C@@H](C)CN([C@H](C)CO)C(=O)c2cc(NC(=O)c3ccccc3)ccc2O1,-,-
C[C@H]1CN([C@@H](C)CO)C(=O)c2cc(NC(=O)Nc3cccc4ccccc34)ccc2O[C@H]1CN(C)CC1CCCCC1,-,-
Cc1cc(C)nc(NC(N)=NCc2ccccc2Cl)n1,-,.
CC1(C)CCC[C@]2(C)C1CC=C(CO)[C@H]2CC/C(=C/CO)CO (stereo partly drawn),-,.
C[C@H]1CN([C@@H](C)CO)C(=O)c2cc(N(C)C)ccc2O[C@@H]1CN(C)Cc1ccc(-c2ccccc2)cc1,206,-
O=C1Nc2ccccc2Oc2cc(Sc3ccccc3)ccc21,-,.
O=C(CSc1nc2ccc(NC(=O)c3ccccc3F)cc2s1)c1cccc([N+](=O)[O-])c1,.,-
C[C@@H]1CCCCO[C@@H](CN(C)S(=O)(=O)c2ccccc2)[C@@H](C)CN([C@H](C)CO)C(=O)c2cc(NC(=O)C3CCCCC3)ccc2O1,-,-
SMILES,U2OS ROS induce,NOMO-1 viab
C[C@@H]1CN([C@@H](C)CO)C(=O)c2cc(NC(=O)CCCCCC(=O)Nc3ccccc3N)ccc2O[C@H]1CN(C)Cc1ccc(C(F)(F)F)cc1,-,?
O=C(NCCCN1CCOCC1)C(=O)NC1CC1,-,-
CS(=O)(=O)Nc1ccc(-c2nc3cccnc3s2)cc1,-,.
C[C@H]1CN([C@@H](C)CO)C(=O)c2cc(NC(=O)Nc3ccc(F)cc3)ccc2O[C@@H]1CN(C)CC1CC1,-,-
C[C@H]1CN([C@@H](C)CO)C(=O)c2cc(NS(C)(=O)=O)ccc2O[C@H]1CN(C)C,-,-
COc1ccc(NC(=O)Nc2ccc3c(c2)CC(=O)N([C@H](C)CO)C[C@H](C)[C@H](CN(C)CC2CCCCC2)O3)cc1,-,-
Cc1ccc(C(=O)/C(=C/N(C)C)Sc2ccc(C(F)(F)F)cn2)cc1,-,.
C[C@@H]1CN([C@H](C)CO)C(=O)c2cccc(NC(=O)c3cnccn3)c2O[C@H]1CN(C)Cc1ccc(C(=O)Nc2ccccc2N)cc1,-,?
CCc1cccc(C)c1NC(=O)CSc1nnc(-c2ccccc2)n1-c1ccccc1,-,-
C[C@@H]1CN([C@@H](C)CO)C(=O)Cc2cc(NC(=O)Nc3ccc(F)cc3)ccc2O[C@@H]1CN(C)CC1CCCCC1,-,81
C[C@H]1CN([C@@H](C)CO)C(=O)Cc2cc(NC(=O)Nc3ccc(F)cc3)ccc2O[C@@H]1CN(C)S(=O)(=O)c1ccc(Cl)cc1,-,-
C[C@H](CO)N1C[C@H](C)[C@H](CN(C)Cc2ccc(C(=O)Nc3ccccc3N)cc2)Oc2c(NS(=O)(=O)c3ccc(F)cc3)cccc2C1=O,-,133
CC(NC(=O)COc1ccccc1C(C)(C)C)c1ccccc1 (stereo not drawn),-,115.2
Cc1cc2ccccc2n2c(SCC(=O)NCc3ccco3)nnc12,-,111.5
C[C@H]1CN([C@@H](C)CO)C(=O)c2cc(NC(=O)Nc3ccccc3)ccc2O[C@H]1CN(C)Cc1ccncc1,-,97.7
C[C@@H]1CN([C@@H](C)CO)C(=O)Cc2cc(NC(=O)CCC(F)(F)F)ccc2O[C@@H]1CN(C)Cc1ccc(Cl)c(Cl)c1,-,124
C[C@@H]1CN([C@@H](C)CO)C(=O)Cc2cc(NC(=O)Cc3ccccc3)ccc2O[C@@H]1CN(C)Cc1ccc(Cl)c(Cl)c1,-,108
C[C@@H]1CN([C@@H](C)CO)C(=O)c2cc(NC(=O)Nc3ccc(C(F)(F)F)cc3)ccc2O[C@H]1CN(C)C(=O)Nc1ccc(F)cc1,-,-
Cc1ccc(S(=O)(=O)Nc2cccc3c2O[C@@H](CN(C)C(=O)Nc2cccc4ccccc24)[C@@H](C)CN([C@@H](C)CO)C3=O)cc1,-,-
Cc1ccnc(SCC(=O)c2ccc([N+](=O)[O-])cc2)n1,-,-
C[C@H]1CN([C@@H](C)CO)C(=O)Cc2cc(NC(=O)Cc3cn(C)c4ccccc34)ccc2O[C@H]1CN(C)C(=O)Nc1ccc(C(F)(F)F)cc1,100,-
Cc1ccc2c(=O)c(C(=O)c3ccccc3)coc2c1,-,130
C[C@H]1CN([C@@H](C)CO)C(=O)c2cccc(NC(=O)C3CC3)c2O[C@@H]1CN(C)CC1CCCCC1,-,-
